Key:
Experiment in all cases: DAPPL (digital affinity profiling via proximity ligation, sequencing); 10 mM Tris-HCl pH 7.5, 50 mM NaCl, 1 mM DTT, 4% glycerol, room temperature, 30 min; GST-TFs on glutathione beads, 16-mer random dsDNA library, 0.1% formaldehyde crosslink after washing; high values mean tight binding
[1] = target: SPIB (Homo sapiens, UniProt Q01892 1-262); details: protein: recombinant; tags: N-terminal GST; dsDNA, one strand shown
Outline: (§1)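 GST fusions of human transcription factors were expressed in yeast and captured with glutathione beads. Once given DNA barcodes and pooled alongside a tag-only sample, they were incubated for 30 min at room temperature with 200 nmole of a random double-stranded 16-mer DNA library in Tris/NaCl/DTT/glycerol buffer, then washed, crosslinked (0.1% formaldehyde), proximity-ligated, PCR-amplified and sequenced on an Illumina NextSeq500. The binding signal of each hexamer is its read frequency for a factor divided by its frequency for the tag-only sample.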

[2] = target: HSF1 (Homo sapiens, UniProt Q00613 1-529); details: protein: recombinant; tags: N-terminal GST; chain copies: 3; dsDNA, one strand shown
Chain of HSF1 (Q00613 whole entry): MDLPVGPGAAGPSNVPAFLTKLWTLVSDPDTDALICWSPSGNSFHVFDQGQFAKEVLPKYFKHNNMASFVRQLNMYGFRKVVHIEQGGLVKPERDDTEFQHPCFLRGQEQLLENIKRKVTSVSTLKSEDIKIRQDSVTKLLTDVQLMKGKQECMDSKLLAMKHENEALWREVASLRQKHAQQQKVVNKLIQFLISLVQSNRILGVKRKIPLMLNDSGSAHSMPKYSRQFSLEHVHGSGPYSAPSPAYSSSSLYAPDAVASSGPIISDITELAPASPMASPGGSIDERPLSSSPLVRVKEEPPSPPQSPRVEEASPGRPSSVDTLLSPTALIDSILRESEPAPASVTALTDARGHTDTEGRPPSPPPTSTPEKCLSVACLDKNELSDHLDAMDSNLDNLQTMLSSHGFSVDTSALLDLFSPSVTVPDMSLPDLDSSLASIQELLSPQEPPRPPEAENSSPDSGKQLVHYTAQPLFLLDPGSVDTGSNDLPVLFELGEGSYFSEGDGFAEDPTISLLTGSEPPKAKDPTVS
Outline: as §1

[3] = target: T1, SPIC (Homo sapiens, UniProt Q8N5J4 1-248); details: protein: recombinant; tags: N-terminal GST; dsDNA, one strand shown
T1 sequence: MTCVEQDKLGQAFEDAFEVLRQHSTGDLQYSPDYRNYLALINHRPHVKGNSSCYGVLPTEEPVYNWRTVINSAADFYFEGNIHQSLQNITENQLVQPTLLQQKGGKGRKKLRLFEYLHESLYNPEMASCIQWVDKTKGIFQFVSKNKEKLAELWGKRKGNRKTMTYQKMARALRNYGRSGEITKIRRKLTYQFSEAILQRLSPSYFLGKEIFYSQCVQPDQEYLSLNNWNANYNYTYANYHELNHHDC
Outline: as §1

[4] = target: ELF4 (Homo sapiens, UniProt Q99607 1-663); details: protein: recombinant; tags: N-terminal GST; dsDNA, one strand shown
Chain of ELF4 (Q99607 whole entry): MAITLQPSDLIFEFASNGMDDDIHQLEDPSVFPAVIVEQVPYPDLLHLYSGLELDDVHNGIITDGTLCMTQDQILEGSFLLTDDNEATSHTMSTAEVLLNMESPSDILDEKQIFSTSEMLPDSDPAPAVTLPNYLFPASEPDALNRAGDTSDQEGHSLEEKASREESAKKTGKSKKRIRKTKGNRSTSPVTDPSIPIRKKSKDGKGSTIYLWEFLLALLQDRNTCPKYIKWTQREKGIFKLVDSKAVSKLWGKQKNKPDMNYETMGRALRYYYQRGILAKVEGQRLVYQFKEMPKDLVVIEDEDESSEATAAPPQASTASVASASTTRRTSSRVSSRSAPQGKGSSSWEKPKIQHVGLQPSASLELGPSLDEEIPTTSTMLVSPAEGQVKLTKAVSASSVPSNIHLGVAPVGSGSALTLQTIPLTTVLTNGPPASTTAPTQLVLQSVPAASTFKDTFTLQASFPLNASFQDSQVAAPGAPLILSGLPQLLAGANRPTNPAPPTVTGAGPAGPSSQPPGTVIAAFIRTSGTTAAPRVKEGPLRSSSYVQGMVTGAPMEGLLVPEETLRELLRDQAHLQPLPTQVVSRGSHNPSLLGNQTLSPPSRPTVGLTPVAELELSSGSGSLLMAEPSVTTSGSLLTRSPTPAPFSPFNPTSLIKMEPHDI
Outline: as §1

[5] = target: T2, ETV2 (Homo sapiens, UniProt O00321 1-342); details: protein: recombinant; tags: N-terminal GST; dsDNA, one strand shown
T2 sequence: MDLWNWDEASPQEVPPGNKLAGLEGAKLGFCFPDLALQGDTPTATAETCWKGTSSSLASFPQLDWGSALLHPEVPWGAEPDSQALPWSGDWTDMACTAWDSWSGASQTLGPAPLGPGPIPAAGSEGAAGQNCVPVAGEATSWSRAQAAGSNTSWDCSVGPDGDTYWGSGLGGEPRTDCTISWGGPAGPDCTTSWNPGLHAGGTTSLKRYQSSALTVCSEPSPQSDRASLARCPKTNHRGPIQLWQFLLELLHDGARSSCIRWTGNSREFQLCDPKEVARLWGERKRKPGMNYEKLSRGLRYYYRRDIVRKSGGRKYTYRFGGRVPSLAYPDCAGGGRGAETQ
Outline: as §1

[6] = target: T3, ELF3 (Homo sapiens, UniProt P78545 1-371); details: protein: recombinant; tags: N-terminal GST; dsDNA, one strand shown
T3 sequence: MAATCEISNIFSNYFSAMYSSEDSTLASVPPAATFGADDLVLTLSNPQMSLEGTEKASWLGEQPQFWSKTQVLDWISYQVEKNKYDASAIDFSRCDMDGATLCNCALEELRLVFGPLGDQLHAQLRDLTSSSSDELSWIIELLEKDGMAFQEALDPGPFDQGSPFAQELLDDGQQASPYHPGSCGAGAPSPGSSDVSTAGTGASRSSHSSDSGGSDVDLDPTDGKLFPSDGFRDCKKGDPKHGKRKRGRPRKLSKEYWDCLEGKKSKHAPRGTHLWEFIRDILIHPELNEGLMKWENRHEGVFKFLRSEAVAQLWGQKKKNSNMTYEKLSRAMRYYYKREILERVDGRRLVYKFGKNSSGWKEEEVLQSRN
Outline: as §1

[7] = target: CRX (Homo sapiens, UniProt O43186 1-299); details: protein: recombinant; tags: N-terminal GST; dsDNA, one strand shown
Chain of CRX (O43186 whole entry): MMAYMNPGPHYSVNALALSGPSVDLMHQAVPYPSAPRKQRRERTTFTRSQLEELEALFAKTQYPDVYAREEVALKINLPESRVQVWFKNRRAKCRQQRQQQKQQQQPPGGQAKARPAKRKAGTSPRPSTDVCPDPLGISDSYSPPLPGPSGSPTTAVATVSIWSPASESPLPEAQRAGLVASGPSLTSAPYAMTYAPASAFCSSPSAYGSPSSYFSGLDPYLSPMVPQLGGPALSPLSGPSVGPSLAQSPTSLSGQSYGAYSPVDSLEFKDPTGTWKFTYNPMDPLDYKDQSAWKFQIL
Outline: as §1

[8] = target: ETV1 (Homo sapiens, UniProt P50549 1-477); details: protein: recombinant; tags: N-terminal GST; dsDNA, one strand shown
Chain of ETV1 (P50549 whole entry): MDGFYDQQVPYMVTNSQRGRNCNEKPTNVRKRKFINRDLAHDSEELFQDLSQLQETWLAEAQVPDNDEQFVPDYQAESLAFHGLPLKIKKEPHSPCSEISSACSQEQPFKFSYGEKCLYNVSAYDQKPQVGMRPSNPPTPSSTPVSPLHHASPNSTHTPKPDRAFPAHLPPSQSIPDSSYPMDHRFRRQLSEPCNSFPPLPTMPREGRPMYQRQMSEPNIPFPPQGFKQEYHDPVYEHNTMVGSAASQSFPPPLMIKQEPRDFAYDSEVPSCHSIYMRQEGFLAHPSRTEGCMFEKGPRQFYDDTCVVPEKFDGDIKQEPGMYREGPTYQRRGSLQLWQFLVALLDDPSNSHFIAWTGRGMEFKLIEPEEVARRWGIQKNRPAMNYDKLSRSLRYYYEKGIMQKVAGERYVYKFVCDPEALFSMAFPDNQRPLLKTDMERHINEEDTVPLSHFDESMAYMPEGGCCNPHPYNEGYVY
Outline: as §1

[9] = target: T4, ETV3L (Homo sapiens, UniProt Q6ZN32 1-361); details: protein: recombinant; tags: N-terminal GST; dsDNA, one strand shown
T4 sequence: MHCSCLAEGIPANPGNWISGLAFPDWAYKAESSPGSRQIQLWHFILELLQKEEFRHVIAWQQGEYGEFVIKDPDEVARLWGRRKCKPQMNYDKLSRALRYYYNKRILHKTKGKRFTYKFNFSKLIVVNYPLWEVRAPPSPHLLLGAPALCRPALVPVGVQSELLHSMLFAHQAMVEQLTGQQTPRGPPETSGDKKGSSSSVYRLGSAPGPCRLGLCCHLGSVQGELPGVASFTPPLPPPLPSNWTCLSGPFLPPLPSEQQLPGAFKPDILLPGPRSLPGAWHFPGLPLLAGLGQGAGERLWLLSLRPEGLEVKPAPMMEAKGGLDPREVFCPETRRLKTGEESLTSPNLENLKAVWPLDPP
Outline: as §1

[10] = target: T5, ETS2 (Homo sapiens, UniProt P15036 1-469); details: protein: recombinant; tags: N-terminal GST; dsDNA, one strand shown
T5 sequence: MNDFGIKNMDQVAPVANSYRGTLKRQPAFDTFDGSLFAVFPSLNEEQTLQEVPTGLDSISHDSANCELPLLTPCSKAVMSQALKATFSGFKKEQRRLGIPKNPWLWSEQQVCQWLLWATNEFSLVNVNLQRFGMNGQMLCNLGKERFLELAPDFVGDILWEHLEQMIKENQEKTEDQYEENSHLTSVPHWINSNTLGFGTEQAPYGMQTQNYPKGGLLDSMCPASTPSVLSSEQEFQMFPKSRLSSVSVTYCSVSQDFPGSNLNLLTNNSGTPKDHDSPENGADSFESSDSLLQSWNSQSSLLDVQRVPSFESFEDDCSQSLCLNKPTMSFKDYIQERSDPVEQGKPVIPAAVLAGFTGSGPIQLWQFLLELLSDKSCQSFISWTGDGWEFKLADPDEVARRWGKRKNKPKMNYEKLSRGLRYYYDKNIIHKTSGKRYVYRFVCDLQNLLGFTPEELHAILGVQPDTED
Outline: as §1

[11] = target: T6, SPDEF (Homo sapiens, UniProt O95238 1-335); details: protein: recombinant; tags: N-terminal GST; dsDNA, one strand shown
T6 sequence: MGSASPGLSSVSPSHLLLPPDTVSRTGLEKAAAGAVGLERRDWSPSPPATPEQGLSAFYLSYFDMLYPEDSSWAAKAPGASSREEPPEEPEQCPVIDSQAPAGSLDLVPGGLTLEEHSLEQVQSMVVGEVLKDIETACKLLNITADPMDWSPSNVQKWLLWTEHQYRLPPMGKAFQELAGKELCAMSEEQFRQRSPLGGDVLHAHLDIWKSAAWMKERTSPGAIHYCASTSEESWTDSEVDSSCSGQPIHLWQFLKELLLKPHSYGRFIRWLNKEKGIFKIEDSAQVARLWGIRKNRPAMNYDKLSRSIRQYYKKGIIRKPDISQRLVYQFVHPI
Outline: as §1

[12] = target: T7, ETV7 (Homo sapiens, UniProt Q9Y603 1-341); details: protein: recombinant; tags: N-terminal GST; dsDNA, one strand shown
T7 sequence: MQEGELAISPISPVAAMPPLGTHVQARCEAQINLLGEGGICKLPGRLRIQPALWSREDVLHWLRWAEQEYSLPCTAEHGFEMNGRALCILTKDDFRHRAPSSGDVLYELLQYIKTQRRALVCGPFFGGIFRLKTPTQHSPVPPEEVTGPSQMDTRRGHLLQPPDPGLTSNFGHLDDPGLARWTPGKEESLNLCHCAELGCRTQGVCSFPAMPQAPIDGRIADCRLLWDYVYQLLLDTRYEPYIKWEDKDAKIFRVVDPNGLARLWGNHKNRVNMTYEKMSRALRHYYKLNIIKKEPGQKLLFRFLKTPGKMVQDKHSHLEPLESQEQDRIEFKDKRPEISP
Outline: as §1

[13] = target: T8, ETV3 (Homo sapiens, UniProt P41162-2 1-143); details: protein: recombinant; tags: N-terminal GST; dsDNA, one strand shown
T8 sequence: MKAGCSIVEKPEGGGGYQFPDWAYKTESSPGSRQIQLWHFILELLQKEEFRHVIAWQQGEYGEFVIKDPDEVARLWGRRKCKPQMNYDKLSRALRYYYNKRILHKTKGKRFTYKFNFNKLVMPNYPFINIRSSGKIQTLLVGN
Outline: as §1

Chain of SPIB (Q01892 whole entry, the tested form may be a part): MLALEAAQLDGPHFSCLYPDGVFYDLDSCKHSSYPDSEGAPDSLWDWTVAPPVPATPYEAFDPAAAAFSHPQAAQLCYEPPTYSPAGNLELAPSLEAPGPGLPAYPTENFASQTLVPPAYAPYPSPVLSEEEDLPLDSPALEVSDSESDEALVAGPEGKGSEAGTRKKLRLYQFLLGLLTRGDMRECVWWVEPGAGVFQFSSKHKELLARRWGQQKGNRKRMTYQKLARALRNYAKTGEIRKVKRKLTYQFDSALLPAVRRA

GATTCG
binding signal [1]: 1.04 fold enrichment (6-mer frequency, TF over GST control) | binding signal [2]: 1.23 fold enrichment (6-mer frequency, TF over GST control) | binding signal [3]: 1.16 fold enrichment (6-mer frequency, TF over GST control) | binding signal [4]: 1.05 fold enrichment (6-mer frequency, TF over GST control) | binding signal [5]: 1.02 fold enrichment (6-mer frequency, TF over GST control) | binding signal [6]: 1.09 fold enrichment (6-mer frequency, TF over GST control) | binding signal [7]: 1.06 fold enrichment (6-mer frequency, TF over GST control) | binding signal [8]: 1.03 fold enrichment (6-mer frequency, TF over GST control) | binding signal [9]: 1.06 fold enrichment (6-mer frequency, TF over GST control) | binding signal [10]: 1 fold enrichment (6-mer frequency, TF over GST control) | binding signal [11]: 1 fold enrichment (6-mer frequency, TF over GST control) | binding signal [12]: 1.01 fold enrichment (6-mer frequency, TF over GST control) | binding signal [13]: 1 fold enrichment (6-mer frequency, TF over GST control)

Reference: article PMC7862700, “An all-to-all approach to the identification of sequence-specific readers for epigenetic DNA modifications on cytosine”
